Activity calls are given as the source filed them. Unless noted, how the calls were made is not given here.
Assays:
[1] = anti-His antibody binders, primary screen, artefact control for SMM control protein annotation, biochemical, small-molecule microarray, 635 nm fluorescence (AID 1128); settings: anti-His Alexa647 antibody binding, higher = more signal;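 further: score merges feature fluorescence with signal-to-noise for each printed compound spot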
[2] = system: Human papillomavirus type 1a E7 protein (residues 1-88); assay: HPV1a E7 small-molecule binders, primary screen, biochemical, small-molecule microarray, residues 1-88, 635 nm (AID 1129); settings: small-molecule microarray binding, fluorescence 635 nm; higher = more signal
[3] = biological target: Focal adhesion kinase 1 (Homo sapiens) (UniProt Q05397); assay: small-molecule microarray binders of FAK, primary screen, biochemical, 635/667 nm fluorescence, BSA, DTT (AID 1130); settings: PTK2 binding, 635 nm fluorescence, higher = more signal;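 further: composite of spot emission at 667 nm and signal to noise over triplicate slides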
[4] = system: Fibrinogen (Alexa647-labelled); assay: fibrinogen binders on compound microarrays, profiling panel, artefact control for SMM control-protein annotation, biochemical, small-molecule microarray, 635/667 nm fluorescence (AID 1131); settings: fibrinogen-A647 binding fluorescence, higher = more signal;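 further: z-score merges 667 nm fluorescence with per-spot signal-to-noise over triplicate slides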
[5] = biological target: Follistatin (Homo sapiens) (UniProt P19883); assay: follistatin binders on small-molecule microarrays, primary screen, biochemical, small-molecule microarray, 635/667 nm fluorescence (AID 1132); settings: FST binding, 635 nm fluorescence, higher = more signal
[6] = biological target: Fibroblast growth factor 2 (Homo sapiens) (UniProt P09038); assay: FGF2 binders on small-molecule microarrays, primary screen, biochemical, small-molecule microarray, 635/667 nm fluorescence (AID 1133); settings: small-molecule microarray binding, FGF2, fluorescence 635/667; higher = more signal
[7] = mitochondrial membrane potential change in A549 cells, profiling panel, cell-based, JC-1 fluorescence, basal, 24 h, 100 nL (AID 1138); settings: higher = more signal;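 further: A549 lung adenocarcinoma cells under basal conditions with no added stimulus; test concentration not given here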
[8] = system: Lefty1; assay: Lefty1 binders on small-molecule microarrays, primary screen, biochemical, small-molecule microarray, 635/667 nm fluorescence (AID 1139); settings: small-molecule microarray binding, fluorescence 635/667; higher = more signal
[9] = system: wheat germ agglutinin (Triticum aestivum), Alexa647-labelled; assay: wheat germ agglutinin binders on compound microarrays, profiling panel, artefact control for SMM control-protein annotation, biochemical, small-molecule microarray, 635/667 nm fluorescence (AID 1140); settings: WGA-A647 binding, 635 nm fluorescence, higher = more signal;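 further: score merges 667 nm feature emission with signal to noise over triplicate slides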
[10] = biological target: Luciferin 4-monooxygenase (Photinus pyralis) (UniProt P08659); assay: firefly luciferase enzyme inhibitors, primary screen, biochemical, luminescence, purified enzyme, 2006 set (AID 1141); settings: SteadyGlo luminescence, 30 min, higher = more signal, called active from +8 up or from −8 down;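 further: cell-free assay with purified firefly luciferase at 100 ng per well in PBS; test concentration not given here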
[11] = system: Wnt5a (protein binding on small-molecule microarray); assay: Wnt5a binders on small-molecule microarray, primary screen, biophysical, 635/667 nm fluorescence (AID 1142); settings: 635 nm fluorescence, higher = more signal;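 further: fluorescence read at 667 nm with signal to noise per printed feature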
[12] = cell viability in Huh7 cells, primary screen, cytotoxicity control for HCV replication inhibitor project, CellTiter-Glo luminescence, basal, 48 h (AID 1143); settings: Huh7 HCV replicon, higher = more signal, called active from +8 up or from −8 down;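 further: Huh7 hepatoma cells carrying a hepatitis C replication reporter with no stimulus; test concentration not given here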
[13] = P. aeruginosa biofilm formation inhibitors, primary screen, PAO1 strain, BacTiter-Glo luminescence, LB-PBS (AID 1144); settings: 12 h, higher = more signal
[14] = CREB reporter modulators without forskolin, primary screen, cell-based, PC12, CRE-LacZ reporter, unstimulated (AID 1145); settings: no forskolin, luminescence, 4.5 h, higher = more signal, called active from +8 up or from −8 down
[15] = CREB reporter modulators under forskolin, primary screen, cell-based, PC12, CRE-LacZ reporter, forskolin-stimulated (AID 1146); settings: luminescence, 4.5 h, higher = more signal, called active from +8 up or from −8 down;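 further: PC12 cells with 6xCRE LacZ reporter stimulated by forskolin 10 µM; beta-galactosidase reporter signal reflecting CREB driven transcription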
[16] = biological target: Streptavidin (Streptomyces avidinii) (UniProt P22629); assay: streptavidin binders on small-molecule microarray, primary screen, artefact control for SMM compound annotation, biophysical, 635/667 nm fluorescence (AID 1147); settings: streptavidin binding, higher = more signal;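 further: signal reflects streptavidin binding to arrayed compounds as a control protein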
[17] = small-molecule binders of probe aInhba, primary screen, biochemical, small-molecule microarray, 635/667 nm fluorescence (AID 1148); settings: higher = more signal;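 further: score merges 667nm spot fluorescence with signal-to-noise for antibody binding to printed compounds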
[18] = biological target: Torsin-1A (Homo sapiens) (UniProt O14656); assay: torsin A binders from cell lysate, primary screen, small-molecule microarray, wild-type, 635/667 nm (AID 1149); settings: COS7 hTOR1A-WT lysate, 635 nm fluorescence, higher = more signal
[19] = biological target: Torsin-1A (Homo sapiens) (UniProt O14656); assay: small-molecule binders of mutant TOR1A in lysate, primary screen, cell lysate, small-molecule microarray, COS7 lysate, 635/667 nm fluorescence (AID 1150); settings: COS7 hTOR1A mutant lysate, 635 nm fluorescence, higher = more signal;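 further: score pools 667 nm emission and signal to noise measuring lysate protein binding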
[20] = system: Sonic hedgehog protein (Shh); assay: small-molecule binders of Shh protein, primary screen, biochemical, small-molecule microarray, 635/667 nm fluorescence (AID 1151); settings: small-molecule microarray binding, 635 nm fluorescence; higher = more signal;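 further: Shh protein binding to compounds spotted on small-molecule microarray slides; score combines spot fluorescence intensity with signal-to-noise across triplicate slides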

Sequence of Follistatin (Homo sapiens) (P19883 whole entry, looked up): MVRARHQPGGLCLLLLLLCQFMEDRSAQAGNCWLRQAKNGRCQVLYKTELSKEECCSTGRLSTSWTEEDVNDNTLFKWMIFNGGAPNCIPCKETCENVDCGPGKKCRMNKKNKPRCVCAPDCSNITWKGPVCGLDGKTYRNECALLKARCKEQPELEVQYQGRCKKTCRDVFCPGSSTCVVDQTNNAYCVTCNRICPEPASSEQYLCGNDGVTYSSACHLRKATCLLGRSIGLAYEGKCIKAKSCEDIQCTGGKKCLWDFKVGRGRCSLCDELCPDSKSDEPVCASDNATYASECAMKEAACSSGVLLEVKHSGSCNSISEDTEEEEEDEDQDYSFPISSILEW
Sequence of Torsin-1A (Homo sapiens) (O14656 whole entry, looked up): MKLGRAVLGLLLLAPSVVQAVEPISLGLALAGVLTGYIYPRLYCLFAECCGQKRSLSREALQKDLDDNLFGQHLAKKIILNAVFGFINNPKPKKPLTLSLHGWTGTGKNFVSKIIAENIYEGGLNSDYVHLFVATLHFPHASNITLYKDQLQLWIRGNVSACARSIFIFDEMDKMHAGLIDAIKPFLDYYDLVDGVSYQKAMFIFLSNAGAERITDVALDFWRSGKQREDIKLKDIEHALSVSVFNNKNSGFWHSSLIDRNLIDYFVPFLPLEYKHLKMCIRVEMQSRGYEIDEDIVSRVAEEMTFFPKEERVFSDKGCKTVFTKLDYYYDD
Sequence of Streptavidin (Streptomyces avidinii) (P22629 whole entry, looked up): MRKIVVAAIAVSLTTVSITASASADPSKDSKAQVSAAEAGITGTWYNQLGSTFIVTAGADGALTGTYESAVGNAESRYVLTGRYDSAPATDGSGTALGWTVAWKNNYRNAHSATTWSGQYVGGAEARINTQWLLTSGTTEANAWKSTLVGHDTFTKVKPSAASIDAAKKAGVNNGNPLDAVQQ
Sequence of Focal adhesion kinase 1 (Homo sapiens) (Q05397 whole entry, looked up): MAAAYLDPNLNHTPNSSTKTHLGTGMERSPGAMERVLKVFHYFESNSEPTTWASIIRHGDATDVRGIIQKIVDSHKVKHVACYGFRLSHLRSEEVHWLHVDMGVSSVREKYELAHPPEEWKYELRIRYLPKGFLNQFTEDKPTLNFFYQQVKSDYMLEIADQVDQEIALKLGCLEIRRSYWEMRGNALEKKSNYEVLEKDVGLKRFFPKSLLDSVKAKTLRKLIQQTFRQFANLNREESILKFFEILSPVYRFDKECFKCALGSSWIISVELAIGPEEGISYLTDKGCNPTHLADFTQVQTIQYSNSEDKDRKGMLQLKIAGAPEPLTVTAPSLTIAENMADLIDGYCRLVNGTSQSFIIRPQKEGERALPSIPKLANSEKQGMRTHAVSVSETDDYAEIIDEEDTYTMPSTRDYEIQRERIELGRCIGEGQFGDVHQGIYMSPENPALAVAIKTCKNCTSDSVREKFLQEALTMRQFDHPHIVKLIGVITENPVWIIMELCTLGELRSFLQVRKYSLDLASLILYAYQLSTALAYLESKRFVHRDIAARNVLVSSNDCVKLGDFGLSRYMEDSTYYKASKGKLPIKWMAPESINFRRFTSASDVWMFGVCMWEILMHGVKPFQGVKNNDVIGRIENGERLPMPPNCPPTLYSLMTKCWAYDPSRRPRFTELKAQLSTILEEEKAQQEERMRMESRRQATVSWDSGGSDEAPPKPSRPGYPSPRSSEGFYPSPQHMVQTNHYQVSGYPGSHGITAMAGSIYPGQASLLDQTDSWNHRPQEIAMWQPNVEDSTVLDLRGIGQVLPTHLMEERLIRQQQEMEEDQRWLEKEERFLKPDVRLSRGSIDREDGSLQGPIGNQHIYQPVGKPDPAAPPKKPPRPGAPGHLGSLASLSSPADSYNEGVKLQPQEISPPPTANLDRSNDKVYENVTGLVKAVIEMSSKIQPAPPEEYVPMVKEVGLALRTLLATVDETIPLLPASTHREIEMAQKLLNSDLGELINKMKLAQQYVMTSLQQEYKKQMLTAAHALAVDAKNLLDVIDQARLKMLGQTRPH
Sequence of Fibroblast growth factor 2 (Homo sapiens) (P09038 whole entry, looked up): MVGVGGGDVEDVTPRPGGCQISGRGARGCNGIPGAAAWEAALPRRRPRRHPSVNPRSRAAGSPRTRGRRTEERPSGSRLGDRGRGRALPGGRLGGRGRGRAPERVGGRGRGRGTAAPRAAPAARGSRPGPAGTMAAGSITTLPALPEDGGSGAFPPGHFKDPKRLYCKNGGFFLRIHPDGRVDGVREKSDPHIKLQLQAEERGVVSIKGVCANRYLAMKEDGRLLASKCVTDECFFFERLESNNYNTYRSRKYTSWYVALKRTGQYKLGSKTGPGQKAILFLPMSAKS
Sequence of Luciferin 4-monooxygenase (Photinus pyralis) (P08659 whole entry, looked up): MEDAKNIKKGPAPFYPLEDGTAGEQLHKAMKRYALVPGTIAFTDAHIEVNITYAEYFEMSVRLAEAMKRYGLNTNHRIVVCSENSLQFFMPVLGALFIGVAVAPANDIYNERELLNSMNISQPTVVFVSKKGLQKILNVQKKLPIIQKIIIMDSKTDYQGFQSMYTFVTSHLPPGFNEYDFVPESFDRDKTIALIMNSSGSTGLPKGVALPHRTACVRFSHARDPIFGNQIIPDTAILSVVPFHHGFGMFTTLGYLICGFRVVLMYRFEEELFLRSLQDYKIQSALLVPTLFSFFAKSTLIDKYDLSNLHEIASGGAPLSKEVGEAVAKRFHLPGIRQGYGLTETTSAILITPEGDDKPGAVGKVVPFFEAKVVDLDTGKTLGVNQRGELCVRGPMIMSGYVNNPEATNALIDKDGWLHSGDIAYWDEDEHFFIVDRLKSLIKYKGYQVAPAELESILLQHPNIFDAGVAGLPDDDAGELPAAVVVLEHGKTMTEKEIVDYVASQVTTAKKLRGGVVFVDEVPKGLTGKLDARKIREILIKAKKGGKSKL

C=C1C2CC3C(=C4C(CO[C@@H]4[C@H]4CCCN4S(=O)(=O)c4ccccc4[N+](=O)[O-])C4C(=O)N(C)C(=O)C34)CC2C(=O)N1C (stereo not given in full)
composite z-score [1]: -0.382
composite z-score [2]: 0.128
composite z-score [3]: 0.0722
composite z-score [4]: 0.412
composite z-score [5]: 0.482
composite z-score [6]: 0.425
z-score [7]: 0.225
composite z-score [8]: 0.218
composite z-score [9]: 0.337
z-score [10]: 0.101 (inactive)
composite z-score [11]: -0.0541
z-score [12]: 0.985 (inactive)
z-score [13]: 0.283 (inactive)
z-score [14]: 3.21 (inactive)
z-score [15]: 0.769 (inactive)
composite z-score [16]: -0.207
composite z-score [17]: -0.101
composite z-score [18]: 0.942
composite z-score [19]: 0.107
composite z-score [20]: 0.832

CCN(CC)c1ccc(N2CC=CC34O[C@@H]5/C=C\CCC(C)OC(=O)C5[C@H]3C(=O)N(CCO)[C@@H]4C2=O)cc1 (stereo not given in full)
composite z-score [1]: 2.08
composite z-score [2]: -0.204
composite z-score [3]: 0.235
composite z-score [4]: -1.45
composite z-score [5]: -0.69
composite z-score [6]: -0.734
z-score [7]: 0.431
composite z-score [8]: -0.171
composite z-score [9]: 0.144
z-score [10]: -0.801 (inactive)
composite z-score [11]: -0.442
z-score [12]: -1.33 (inactive)
z-score [13]: 0.655 (inactive)
z-score [14]: 0.195 (inactive)
z-score [15]: -0.295 (inactive)
composite z-score [16]: -0.21
composite z-score [17]: -0.0774
composite z-score [18]: -1.12
composite z-score [19]: -1.25
composite z-score [20]: 0.414

C=CCC(OC(C)=O)[C@@H]1[C@@H](N(Cc2ccc(-c3ccccc3)cc2)C(=O)c2cccc3ccccc23)c2cc(OCCCO)ccc2N1C(=O)Cc1ccc2ccccc2c1 (stereo not given in full)
composite z-score [1]: 0.23
composite z-score [2]: -0.0083
composite z-score [3]: -0.0525
composite z-score [4]: -0.545
composite z-score [5]: 0.295
composite z-score [6]: -0.327
z-score [7]: 0.31
composite z-score [8]: 0.191
composite z-score [9]: 0.605
z-score [10]: -0.105 (inactive)
composite z-score [11]: -0.195
z-score [12]: -1.31 (inactive)
z-score [13]: 0.457 (inactive)
z-score [14]: 0.423 (inactive)
z-score [15]: -0.481 (inactive)
composite z-score [16]: -0.0695
composite z-score [17]: -0.17
composite z-score [18]: 0.0517
composite z-score [19]: 0.12
composite z-score [20]: 0.39

C=C(COC)/C(=C/C[C@@H](OC(=O)c1ccncc1)c1ccc(CO)o1)c1cnc2ccccc2c1
composite z-score [1]: 1.87
composite z-score [2]: 1.22
composite z-score [3]: 0.268
composite z-score [4]: 0.973
composite z-score [5]: 1.47
composite z-score [6]: 1.61
z-score [7]: -0.557
composite z-score [8]: 1.67
composite z-score [9]: 1.56
z-score [10]: -2.96 (inactive)
composite z-score [11]: 0.911
z-score [12]: 0.173 (inactive)
z-score [13]: -0.854 (inactive)
z-score [14]: -0.611 (inactive)
z-score [15]: -0.0377 (inactive)
composite z-score [16]: 1.07
composite z-score [17]: -0.0136
composite z-score [18]: 1.86
composite z-score [19]: 0.962
composite z-score [20]: 2.46

CC(C)C(O)C1C=CC2C(=O)N(C)C(=O)C2N1N(c1ccccc1)c1ccccc1 (stereo not given)
composite z-score [1]: 0.545
composite z-score [2]: -0.735
composite z-score [3]: 0.523
composite z-score [4]: 0.597
composite z-score [5]: -0.0394
composite z-score [6]: -0.926
z-score [7]: 0.953
composite z-score [8]: -0.852
composite z-score [9]: 0.357
z-score [10]: 0.734 (inactive)
composite z-score [11]: -0.18
z-score [12]: 0.909 (inactive)
z-score [13]: 0.633 (inactive)
z-score [14]: 0.0535 (inactive)
z-score [15]: -0.136 (inactive)
composite z-score [16]: 0.0226
composite z-score [17]: -0.0332
composite z-score [18]: -0.141
composite z-score [19]: 0.369
composite z-score [20]: -1.28

CC(C)(C)OC(=O)CC[C@]1(C(=O)O)N=C(c2ccc(OCCCO)cc2)O[C@H]1c1ccccc1CN=[N+]=[N-]
composite z-score [1]: 0.401
composite z-score [2]: 0.251
composite z-score [3]: -0.171
composite z-score [4]: -0.0709
composite z-score [5]: 0.467
composite z-score [6]: 0.13
z-score [7]: 0.902
composite z-score [8]: -0.482
composite z-score [9]: 0.393
z-score [10]: -2.06 (inactive)
composite z-score [11]: 0.108
z-score [12]: 0.109 (inactive)
z-score [13]: 0.618 (inactive)
z-score [14]: -1.09 (inactive)
z-score [15]: -1.7 (inactive)
composite z-score [16]: -0.247
composite z-score [17]: 0.0074
composite z-score [18]: -0.61
composite z-score [19]: -0.13
composite z-score [20]: -0.533

COc1ccc([Si](C)(C)[C@H]2[C@H](CCn3cc(CCO)nn3)O[C@@]3(C(=O)N(Cc4ccc(N5C(=O)c6cccc7cccc5c67)cc4)c4ccccc43)[C@@H]2C)cc1
composite z-score [1]: 1.12
composite z-score [2]: 1.2
composite z-score [3]: 0.379
composite z-score [4]: 0.431
composite z-score [5]: 1.23
composite z-score [6]: 0.949
z-score [7]: -0.932
composite z-score [8]: 1.31
composite z-score [9]: 0.578
z-score [10]: 0.303 (inactive)
composite z-score [11]: 0.426
z-score [12]: -7.91 (inactive)
z-score [13]: -0.152 (inactive)
z-score [14]: 1.12 (inactive)
z-score [15]: -0.213 (inactive)
composite z-score [16]: 0.798
composite z-score [17]: -0.0933
composite z-score [18]: 0.316
composite z-score [19]: 0.238
composite z-score [20]: 2.08

C=C(C(=O)CC[C@H](OC(C)=O)c1cccc(OCCO)c1)C(C)C
composite z-score [1]: -0.734
composite z-score [2]: -1.35
composite z-score [3]: -0.311
composite z-score [4]: -0.0681
composite z-score [5]: -0.791
composite z-score [6]: -0.883
z-score [7]: -0.6
composite z-score [8]: -0.638
composite z-score [9]: 0.335
z-score [10]: -0.0654 (inactive)
composite z-score [11]: -0.161
z-score [12]: -3.05 (inactive)
z-score [13]: -0.0576 (inactive)
z-score [14]: 0.798 (inactive)
z-score [15]: 1.04 (inactive)
composite z-score [16]: -0.608
composite z-score [17]: -0.0719
composite z-score [18]: -0.34
composite z-score [19]: -0.241
composite z-score [20]: 0.144

[N-]=[N+]=NCc1ccccc1C[C@@]1(C(N)=O)N=C(c2ccc(OCCCO)cc2)O[C@@H]1c1ccccc1CN=[N+]=[N-]
composite z-score [1]: 1.13
composite z-score [2]: 1.22
composite z-score [3]: 0.0375
composite z-score [4]: 0.761
composite z-score [5]: 0.591
composite z-score [6]: 0.653
z-score [7]: 1.45
composite z-score [8]: -0.242
composite z-score [9]: 0.756
z-score [10]: -1.11 (inactive)
composite z-score [11]: 0.592
z-score [12]: -2.14 (inactive)
z-score [13]: 0.0387 (inactive)
z-score [14]: 0.0451 (inactive)
z-score [15]: 0.161 (inactive)
composite z-score [16]: 1.13
composite z-score [17]: -0.0418
composite z-score [18]: 0.549
composite z-score [19]: 0.335
composite z-score [20]: -0.302

[N-]=[N+]=Nc1ccccc1C[C@@]1(C(=O)O)N=C(c2ccc(OCCCO)cc2)O[C@@H]1c1ccccc1
composite z-score [1]: 1.22
composite z-score [2]: 0.749
composite z-score [3]: 0.769
composite z-score [4]: 0.997
composite z-score [5]: 0.247
composite z-score [6]: -0.0664
z-score [7]: 0.528
composite z-score [8]: -0.634
composite z-score [9]: 1.09
z-score [10]: -0.972 (inactive)
composite z-score [11]: 0.104
z-score [12]: -0.275 (inactive)
z-score [13]: -0.078 (inactive)
z-score [14]: -0.585 (inactive)
z-score [15]: -0.218 (inactive)
composite z-score [16]: 1.48
composite z-score [17]: 0.0633
composite z-score [18]: 0.0324
composite z-score [19]: 0.779
composite z-score [20]: -0.0424
